Test results as given in PubChem BioAssay (NCATS).
A number with no mark means an inactive call. Inconclusive results are not listed. Where a call stands in place of a potency, no number is given. The source made the active and inactive calls. Unless noted, calls come from the whole dose curve; as a rule, active = well fitted curve in the direction sought with a large enough effect; inconclusive = small, poorly fitted or top-dose-only effect, or another doubt; inactive = no such curve, though single readings can be large; an effect the other way counts as inactive or inconclusive.

Tests used:
[1] = target: Beta-2 adrenergic receptor (Homo sapiens) (UniProt P07550); test: qHTS validation assay of beta-arrestin-biased ligands of beta2-adrenergic receptor (AID 485366)
How it was run: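 Compound series up to 46 microM applied to beta2-AR/beta-arrestin Tango cells, 18 hr, 37 degrees C, 5% CO2. Read-out: tTA-driven luciferase luminescence, converted to %Activity; concentration-response curves assigned curve classes.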

[2] = target: ATP-dependent 6-phosphofructokinase (Trypanosoma brucei brucei) (UniProt O15648); test: qHTS Validation Assay to Find Inhibitors of T. brucei phosphofructokinase (AID 485368)
How it was run: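 qHTS format, up to 57 uM. PFK 1.25 nM; F6P 0.5 mM; ATP 0.1 mM; 5 mM MgCl2, 0.01% Tween20, 0.1% BSA; 0.1 M TEA pH 8.0; 45 min RT; ADP-Glo readout; no-enzyme control = full inhibition.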

[3] = target: Thioredoxin reductase 1, cytoplasmic (Rattus norvegicus) (UniProt O89049); test: qHTS Assay for Substrates of Mammalian Selenoprotein Thioredoxin Reductase 1 (TrxR1) (AID 488772);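 note: series mostly up to about 57 µM; a drop in NADPH fluorescence below the no-compound background marks a TrxR1 substrate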
How it was run: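 In this dual-purpose format, potential substrates are identified from the first fluorescence read after selenite addition, not from the 8-minute delta. Rat enzyme is preincubated with NADPH and then with compound at ~22 deg C.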

[4] = target: Thioredoxin reductase 1, cytoplasmic (Rattus norvegicus) (UniProt O89049); test: qHTS Assay for Inhibitors of Mammalian Selenoprotein Thioredoxin Reductase 1 (TrxR1) (AID 488773); conditions: Potency: inhibition;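 note: drop in NADPH fluorescence over an 8 min run after selenite addition; series mostly up to about 57 µM; nearly all actives have a fitted effect of over 40% in size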
How it was run: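 Inhibition is scored from the loss of NADPH fluorescence between first and last reads of an 8-min kinetic run. Selenite (400 uM) was the substrate, added after 15 min compound preincubation at room temperature.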

[5] = target: M-phase phosphoprotein 8 (Homo sapiens) (UniProt Q99549); test: qHTS Validation Assay for Inhibitors for MPP8 Chromodomain Interactions with Methylated Histone Tails (AID 488949);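 note: AlphaScreen signal from MPP8 chromodomain bound to biotinylated H3K9me3 peptide; top concentration of the series differs between compounds; nearly all actives have a fitted effect of over 55% in size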
How it was run: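 Disruption of the preformed MPP8–trimethyl-H3K9 peptide complex (both 50 nM, 30 min, RT) is measured after 30 min compound exposure, using AlphaScreen proximity beads; aurintricarboxylic acid titration serves as plate control.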

[6] = target: Methanococcus maripaludis chaperonin (MmCpn) (UniProt Q6LX38); test: High-Throughput Screening for Modulators of Cytosolic Chaperonin Activity: MmCpn Primary Screen (AID 488978);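 note: 50 nM MmCpn enzyme hydrolysing 30 µM ATP at 37 °C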
How it was run: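 Measures ATPase turnover of the M. maripaludis chaperonin (50 nM final) against 30 uM ATP over 10 min at 37C, with compound added 5 min beforehand at room temperature. ADP is quantified by HTRF immunodetection.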

[7] = target: D(1A) dopamine receptor (Homo sapiens) (UniProt P21728); test: HTS Assay for Allosteric Agonists of the Human D1 Dopamine Receptor: Primary Screen for Agonists (AID 488981)
How it was run: (§1)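 Calcium flux in an inducible, force-coupled HEK293 Trex D1 line (overnight at 30 C): agonist mode is the 180 s kinetic read after compound; potentiator mode is the following 180 s read after dopamine at EC20.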

[8] = target: D(1A) dopamine receptor (Homo sapiens) (UniProt P21728); test: HTS Assay for Allosteric Agonists of the Human D1 Dopamine Receptor: Primary Screen for Potentiators (AID 488982)
How it was run: as §1

[9] = target: D(1A) dopamine receptor (Homo sapiens) (UniProt P21728); test: HTS Assay for Allosteric Agonists of the Human D1 Dopamine Receptor: Primary Screen for Antagonists (AID 488983);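 note: calcium flux response to an EC80 dopamine challenge measured with no-wash dye; nearly all actives have a fitted effect of over 65% in size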
How it was run: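 Kinetic fluorescence at 1 cycle/sec tracked intracellular calcium in force-coupled, tetracycline-inducible HEK293 T-REx D1 cells. Loss of response to an EC80 dopamine dose, given 180 s after compound, marked antagonists.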

[10] = Validation screen for small molecules that induce genotoxicity in human embryonic kidney (HEK293T) cells expressing luciferase-tagged ELG1 (AID 493106); note: potency is the fitted concentration of half-maximal effect
How it was run: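 Cells were dispensed at 2,000 per well, then 23 nL compound or DMSO was pinned in. After 16 hr at 37 °C and 5% CO2, ONE-Glo reagent was added. Luciferase activity was measured following 30 min at room temperature.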

[11] = target: ATPase family AAA domain-containing protein 5 (Homo sapiens) (UniProt Q96QE3); test: Validation screen for small molecules that inhibit ELG1-dependent DNA repair in human embryonic kidney (HEK293T) cells expressing luciferase-tagged ELG1 (AID 493107);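 note: cells co-treated with the DNA-damaging agent 5-fluorouridine alongside compound; series mostly up to about 46 µM; inhibitors lower the ELG1-luciferase luminescence signal; nearly all actives have a fitted effect of over 70% in size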
How it was run: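 Cells are dispensed in 1536-well format, then 5-fluorouridine and compound are pinned in. After a 16 hr incubation at 37 °C and 5% CO2, ONE-Glo is added and luciferase measured on a CCD imager.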

[12] = Quantitative high throughput screen for delayed death inhibitors of the malarial parasite plastid, 96 hour incubation (AID 488745);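 note: luciferase-expressing P. falciparum in erythrocytes at 2% hematocrit and 0.1% parasitemia; series mostly up to about 29 µM; nearly all actives have a fitted effect of over 70% in size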
How it was run: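 Readout is firefly luciferase luminescence from an integrated reporter in P. falciparum; lower signal marks inhibited growth. Cultures at 2% hematocrit and 0.1% parasitemia were treated with compound across two generations (96 h, 37 C, 5% CO2).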

[13] = Quantitative high throughput screen for delayed death inhibitors of the malarial parasite plastid, 48 hour incubation (AID 488752); note: nearly all actives have a fitted effect of over 65% in size
How it was run: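 First, compound was pinned into RPMI 1640 medium containing 0.5% Albumax. Next, reporter-parasite-infected erythrocytes were added to 2% hematocrit and 0.1% parasitemia. After 48 h at 37 C under 5% CO2, luciferase detection reagent was added and luminescence read.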

[14] = target: Flap endonuclease 1 (Homo sapiens) (UniProt P39748); test: qHTS Validation Assay for the Inhibitors of Human Flap endonuclease 1 (FEN1) (AID 488816)
How it was run: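 qHTS format: compounds and 10 nM FEN1 incubated 15 min at room temperature before adding 50 nM substrate. Cleavage followed by reads at 0 and 15 min; normalized data fitted to a four-parameter Hill curve.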

[15] = target: Chromobox protein homolog 1 (Homo sapiens) (UniProt P83916); test: qHTS Validation Assay for Inhibitors of HP1-beta Chromodomain Interactions with Methylated Histone Tails (AID 488953);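 note: loss of AlphaScreen luminescence from HP1-beta binding biotinylated H3K9me3 peptide; series mostly up to about 110 µM; nearly all actives have a fitted effect of over 50% in size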
How it was run: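 Disruption of preformed HP1-beta:H3K9me3 peptide complexes (both 50 nM, PBS pH 7.4 with 0.01% Tween-20) is measured by AlphaScreen after 30 min compound exposure at room temperature, using streptavidin donor and nickel chelate acceptor beads at 10 ug/mL final.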

[16] = target: Transient receptor potential cation channel subfamily V member 1 (Homo sapiens) (UniProt Q8NER1); test: HTS Assay for Compounds that Act as Enhancers of the Vanilloid Receptor 1 (AID 488979)
How it was run: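 Calcium influx kinetics via Fluo-8 (480/520 nm) in TRPV1-expressing cells, 2000/well cultured overnight at 35.5C. Compound-alone read 3 min (agonist phase), followed by EC20 capsaicin challenge for 2 min (enhancer phase).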

[17] = target: Thyrotropin receptor (Homo sapiens) (UniProt P16473); test: qHTS Assay for Antagonists of the Thyroid Stimulating Hormone Receptor (AID 488980); note: series mostly up to about 58 µM
How it was run: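 Cells expressing human TSHR (HEK293) are dispensed in HBSS/HEPES containing 70 uM RO 20-1724, compound is added, then TSH at EC80 (4 nM final). Antibody in lysis buffer follows, 30 minutes at room temperature before HTRF detection.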

[18] = target: Thyrotropin-releasing hormone receptor (Homo sapiens) (UniProt P34981); test: qHTS for Small Molecule Agonists and Allosteric Enhancers of Human TRH Receptor: Validation Screen for Agonists (AID 493127;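 active = calcium activation more than 3 SD above the typical response in the agonist read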;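 note: intracellular calcium rise by fluo-8 fluorescence before TRH EC20 addition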); conditions: TRH receptor agonist cell assay; at 2 µM; stronger effect = higher value
How it was run: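 Compounds are added by online pintool to dye-loaded TRHR cells while fluorescence is recorded every second. A rise in calcium signal during the agonist read marks activation; a later 10 nM TRH addition (EC20) serves the separate enhancer mode.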

Methanococcus maripaludis chaperonin (MmCpn), sequence (Q6LX38 1-543): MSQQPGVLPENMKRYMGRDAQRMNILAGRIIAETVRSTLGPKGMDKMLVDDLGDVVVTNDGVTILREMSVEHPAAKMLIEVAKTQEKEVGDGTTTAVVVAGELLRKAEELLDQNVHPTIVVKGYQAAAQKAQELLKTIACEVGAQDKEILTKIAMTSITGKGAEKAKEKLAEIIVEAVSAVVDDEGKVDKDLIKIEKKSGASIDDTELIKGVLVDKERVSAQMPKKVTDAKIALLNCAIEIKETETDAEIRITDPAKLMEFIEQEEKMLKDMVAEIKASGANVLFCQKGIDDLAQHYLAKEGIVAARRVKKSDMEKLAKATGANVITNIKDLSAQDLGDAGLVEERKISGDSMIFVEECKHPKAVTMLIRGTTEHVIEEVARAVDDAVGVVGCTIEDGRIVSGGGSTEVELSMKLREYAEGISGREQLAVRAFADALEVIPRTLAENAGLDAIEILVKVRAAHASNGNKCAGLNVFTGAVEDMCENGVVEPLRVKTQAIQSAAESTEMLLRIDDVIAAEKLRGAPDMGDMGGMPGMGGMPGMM
D(1A) dopamine receptor (Homo sapiens), sequence (P21728 whole entry, looked up): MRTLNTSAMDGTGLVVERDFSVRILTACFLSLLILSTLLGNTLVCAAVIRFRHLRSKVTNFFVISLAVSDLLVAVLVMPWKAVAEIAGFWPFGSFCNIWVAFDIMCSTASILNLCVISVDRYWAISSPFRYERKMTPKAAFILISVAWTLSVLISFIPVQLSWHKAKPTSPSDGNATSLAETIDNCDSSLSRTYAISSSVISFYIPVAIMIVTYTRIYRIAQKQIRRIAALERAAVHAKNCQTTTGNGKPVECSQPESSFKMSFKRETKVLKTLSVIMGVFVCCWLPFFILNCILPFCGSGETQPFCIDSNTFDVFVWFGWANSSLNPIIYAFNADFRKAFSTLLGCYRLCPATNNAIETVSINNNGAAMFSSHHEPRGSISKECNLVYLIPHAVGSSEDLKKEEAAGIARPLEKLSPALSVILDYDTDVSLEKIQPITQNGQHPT
ATPase family AAA domain-containing protein 5 (Homo sapiens), sequence (Q96QE3 whole entry, looked up, the tested form may be a part): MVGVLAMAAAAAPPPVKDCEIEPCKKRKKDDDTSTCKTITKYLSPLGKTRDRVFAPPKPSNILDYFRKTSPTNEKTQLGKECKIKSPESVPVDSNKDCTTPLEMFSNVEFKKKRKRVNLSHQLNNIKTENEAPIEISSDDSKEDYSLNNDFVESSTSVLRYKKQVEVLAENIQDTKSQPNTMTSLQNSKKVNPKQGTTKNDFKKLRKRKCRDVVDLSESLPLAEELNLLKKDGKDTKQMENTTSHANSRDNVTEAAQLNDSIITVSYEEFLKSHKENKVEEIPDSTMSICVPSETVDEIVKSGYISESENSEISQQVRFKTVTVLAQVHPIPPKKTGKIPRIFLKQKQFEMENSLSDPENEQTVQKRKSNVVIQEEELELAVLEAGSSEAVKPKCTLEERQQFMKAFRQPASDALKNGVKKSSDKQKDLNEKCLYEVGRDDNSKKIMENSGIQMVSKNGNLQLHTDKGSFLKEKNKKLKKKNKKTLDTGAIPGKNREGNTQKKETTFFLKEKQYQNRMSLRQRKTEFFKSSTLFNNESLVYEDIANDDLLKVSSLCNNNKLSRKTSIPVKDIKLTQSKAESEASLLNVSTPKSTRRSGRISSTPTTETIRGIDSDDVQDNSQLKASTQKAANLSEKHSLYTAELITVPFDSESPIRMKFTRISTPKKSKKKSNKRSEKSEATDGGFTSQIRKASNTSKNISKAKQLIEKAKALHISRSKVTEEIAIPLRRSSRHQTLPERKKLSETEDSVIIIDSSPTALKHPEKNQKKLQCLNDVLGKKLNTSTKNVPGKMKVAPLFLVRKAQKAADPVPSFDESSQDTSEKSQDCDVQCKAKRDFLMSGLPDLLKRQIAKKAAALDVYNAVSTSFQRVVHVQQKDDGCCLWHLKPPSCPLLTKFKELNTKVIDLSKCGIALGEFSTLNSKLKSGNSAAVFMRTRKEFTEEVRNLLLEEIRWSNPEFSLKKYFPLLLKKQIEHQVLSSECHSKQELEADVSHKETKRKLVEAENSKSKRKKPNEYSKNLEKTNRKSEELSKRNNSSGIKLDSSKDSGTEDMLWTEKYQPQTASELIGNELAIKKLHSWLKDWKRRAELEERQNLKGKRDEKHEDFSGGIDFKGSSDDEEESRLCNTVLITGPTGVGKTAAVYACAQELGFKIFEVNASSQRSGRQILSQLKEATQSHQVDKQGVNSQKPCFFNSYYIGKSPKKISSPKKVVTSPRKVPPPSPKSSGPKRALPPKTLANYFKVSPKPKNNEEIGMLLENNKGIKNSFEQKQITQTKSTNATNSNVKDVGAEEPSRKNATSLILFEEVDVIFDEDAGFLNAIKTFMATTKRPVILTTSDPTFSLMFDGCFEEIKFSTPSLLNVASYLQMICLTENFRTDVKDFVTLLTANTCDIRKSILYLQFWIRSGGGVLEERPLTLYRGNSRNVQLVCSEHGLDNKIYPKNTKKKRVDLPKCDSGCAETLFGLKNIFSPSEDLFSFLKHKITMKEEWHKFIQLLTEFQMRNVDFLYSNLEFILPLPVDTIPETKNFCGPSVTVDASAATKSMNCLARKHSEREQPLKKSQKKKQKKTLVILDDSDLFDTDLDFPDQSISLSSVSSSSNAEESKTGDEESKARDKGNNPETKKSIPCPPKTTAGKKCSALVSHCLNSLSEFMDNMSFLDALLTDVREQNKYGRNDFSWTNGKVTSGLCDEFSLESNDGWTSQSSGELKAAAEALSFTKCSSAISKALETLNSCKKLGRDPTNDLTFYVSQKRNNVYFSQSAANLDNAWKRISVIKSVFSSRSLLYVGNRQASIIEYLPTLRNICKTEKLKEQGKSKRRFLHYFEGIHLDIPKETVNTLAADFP
Beta-2 adrenergic receptor (Homo sapiens), sequence (P07550 whole entry, looked up): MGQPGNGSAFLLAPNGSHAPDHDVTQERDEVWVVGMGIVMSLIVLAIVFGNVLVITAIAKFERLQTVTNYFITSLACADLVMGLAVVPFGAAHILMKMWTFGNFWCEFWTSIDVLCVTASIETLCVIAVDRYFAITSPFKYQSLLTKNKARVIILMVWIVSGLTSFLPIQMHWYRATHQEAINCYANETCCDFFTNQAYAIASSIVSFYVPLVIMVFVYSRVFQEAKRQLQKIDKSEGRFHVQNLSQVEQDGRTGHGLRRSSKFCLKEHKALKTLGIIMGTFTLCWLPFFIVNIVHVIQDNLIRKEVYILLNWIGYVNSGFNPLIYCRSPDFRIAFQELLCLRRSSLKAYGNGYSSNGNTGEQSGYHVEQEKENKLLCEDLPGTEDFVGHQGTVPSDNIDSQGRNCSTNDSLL
Thioredoxin reductase 1, cytoplasmic (Rattus norvegicus), sequence (O89049 whole entry, looked up): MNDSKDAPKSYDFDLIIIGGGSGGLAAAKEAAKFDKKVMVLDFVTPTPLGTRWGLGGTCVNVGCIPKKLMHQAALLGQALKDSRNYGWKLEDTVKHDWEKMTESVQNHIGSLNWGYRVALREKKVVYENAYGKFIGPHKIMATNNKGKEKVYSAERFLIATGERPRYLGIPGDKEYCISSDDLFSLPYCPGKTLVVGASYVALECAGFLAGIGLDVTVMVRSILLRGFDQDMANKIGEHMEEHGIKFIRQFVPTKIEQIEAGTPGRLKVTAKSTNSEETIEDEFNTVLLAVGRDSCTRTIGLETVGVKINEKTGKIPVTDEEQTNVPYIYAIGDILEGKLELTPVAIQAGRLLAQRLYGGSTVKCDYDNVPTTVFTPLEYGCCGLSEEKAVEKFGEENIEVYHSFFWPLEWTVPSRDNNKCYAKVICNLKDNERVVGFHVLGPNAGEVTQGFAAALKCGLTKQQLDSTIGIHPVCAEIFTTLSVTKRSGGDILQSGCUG
ATP-dependent 6-phosphofructokinase (Trypanosoma brucei brucei), sequence (O15648 whole entry, looked up): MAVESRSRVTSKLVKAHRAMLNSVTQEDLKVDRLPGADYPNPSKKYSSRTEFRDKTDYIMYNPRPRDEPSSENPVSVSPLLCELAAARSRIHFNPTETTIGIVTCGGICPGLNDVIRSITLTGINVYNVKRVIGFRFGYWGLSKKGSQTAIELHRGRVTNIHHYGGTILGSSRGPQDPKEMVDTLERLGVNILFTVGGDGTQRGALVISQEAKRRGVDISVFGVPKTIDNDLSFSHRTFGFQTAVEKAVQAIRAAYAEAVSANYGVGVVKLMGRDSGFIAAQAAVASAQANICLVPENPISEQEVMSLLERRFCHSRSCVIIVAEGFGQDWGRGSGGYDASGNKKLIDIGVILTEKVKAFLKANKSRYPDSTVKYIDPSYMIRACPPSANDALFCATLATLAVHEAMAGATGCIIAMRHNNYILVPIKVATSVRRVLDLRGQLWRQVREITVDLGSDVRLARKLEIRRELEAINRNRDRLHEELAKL
Flap endonuclease 1 (Homo sapiens), sequence (P39748 whole entry, looked up): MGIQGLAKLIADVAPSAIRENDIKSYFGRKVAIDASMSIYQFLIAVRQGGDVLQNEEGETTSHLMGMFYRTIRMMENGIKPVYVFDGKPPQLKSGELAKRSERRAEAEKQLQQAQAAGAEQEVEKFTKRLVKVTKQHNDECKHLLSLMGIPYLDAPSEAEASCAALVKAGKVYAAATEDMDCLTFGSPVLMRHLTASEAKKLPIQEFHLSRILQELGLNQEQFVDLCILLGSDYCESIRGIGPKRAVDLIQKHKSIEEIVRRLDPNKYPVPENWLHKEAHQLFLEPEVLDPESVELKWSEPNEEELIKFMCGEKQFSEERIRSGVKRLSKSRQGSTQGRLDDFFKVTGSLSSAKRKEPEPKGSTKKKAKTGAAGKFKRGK
Thyrotropin-releasing hormone receptor (Homo sapiens), sequence (P34981 whole entry, looked up): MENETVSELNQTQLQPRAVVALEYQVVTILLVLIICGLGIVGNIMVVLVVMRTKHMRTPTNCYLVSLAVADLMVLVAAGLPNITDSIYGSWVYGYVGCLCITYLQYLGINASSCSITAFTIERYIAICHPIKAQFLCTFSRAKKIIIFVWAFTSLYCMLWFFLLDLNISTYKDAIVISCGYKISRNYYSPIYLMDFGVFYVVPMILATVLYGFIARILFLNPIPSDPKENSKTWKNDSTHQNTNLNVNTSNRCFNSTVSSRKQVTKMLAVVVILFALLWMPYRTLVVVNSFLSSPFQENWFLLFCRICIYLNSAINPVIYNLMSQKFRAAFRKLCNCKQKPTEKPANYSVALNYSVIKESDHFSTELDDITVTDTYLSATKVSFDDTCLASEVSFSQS

Row | SMILES | outcome [1] | Potency [2] | outcome [3] | Potency [4] | Potency [5] | outcome [6] | Potency [7] | Potency [8] | Potency [9] | Potency [10] | Potency [11] | Potency [12] | Potency [13] | Potency [14] | Potency [15] | outcome [16] | outcome [17] | activation [18] [%]
1 | O=C(O)CCC/C=C\C[C@@H]1[C@@H](/C=C/[C@H](O)C2Cc3ccccc3C2)[C@@H](F)C[C@@H]1O | inactive | inactive | inactive | inactive | inactive | inactive | inactive | inactive | inactive | inactive | inactive | – | – | – | – | – | – | –
2 | c1ccc2c(c1)CCC[C@H]2Nc1nc2ccccc2[nH]1 | inactive | inactive | – | inactive | inactive | inactive | inactive | inactive | inactive | inactive | – | – | – | – | – | – | – | –
3 | O=c1cc(-c2ccccc2F)[nH]c2cc3c(cc12)OCO3 | inactive | inactive | inactive | inactive | inactive | inactive | inactive | inactive | inactive | 5.17 µM (active) | inactive | – | – | – | – | – | – | –
4 | CCN(CC)CCOC(=O)c1cc(Cl)c(N)cc1OC | inactive | – | inactive | inactive | inactive | inactive | inactive | inactive | inactive | inactive | inactive | inactive | inactive | inactive | inactive | inactive | inactive | 1.5
5 | COc1ccc2c(c1)c(CC(=O)O)c(C)n2C(=O)c1ccccc1 | inactive | – | inactive | inactive | inactive | inactive | inactive | inactive | inactive | inactive | inactive | inactive | inactive | inactive | inactive | inactive | inactive | 0.812
